Here are results for 40 molecules from PubChem BioAssay (NCI).

Values joined by “and” are separate entries in the source; they are usually repeats but may differ in a detail not shown here. Equal entries are not always repeated. About 83,000 compounds went through this panel and 20% of them were active in at least one assay; those are over-represented in the sample as a whole.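 Negative percent growth values reflect cell death: -40 means 40% of the cells present at the start died, and -100 means all died.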 Active and inactive are the calls of the source. The calls were made as follows: active = growth percent below 10; inactive = the rest.

This experiment concerns HL-60(TB) leukemia. The experiment is described as follows: NCI-60 one-dose screen, 48 h (100 = growth as untreated, 0 = no growth, -100 = all killed). The note with it: 10 µM unless noted.
Regarding `O=C(Nc1ccc(F)cc1F)c1cc(F)ccc1O`, the growth was -25.4% (active). For `CCNC(=O)Nc1ccc(-c2nc3c(c(N4CCOC[C@@H]4C)n2)CCN(C2COC2)C3)cc1`, the growth was 82.6% (inactive) and 44.4% (inactive). `CCN(CC)c1ccc2c(c1)Oc1nc(N)c(C#N)c(N)c1C2Sc1ccc(SC)cc1` (stereo not given): the growth is -31.7% (active).

Take `CC/C(=C(/c1ccc(OCCN(C)C)cc1)c1ccc(OC(=O)CCCCCCCCC(=O)c2c(C)[nH]c(/C=C3\N=C(c4ccc[nH]4)C=C3OC)c2C)cc1)c1ccccc1`: the growth was 76.7% (inactive). For the molecule `[2H]c1nc(Nc2ncc(F)c(-c3cc(F)c4nc(C)n(C(C)C)c4c3)n2)c([2H])c([2H])c1CN1CCN(C([2H])([2H])C([2H])([2H])[2H])CC1`, the growth is 34.6% (inactive). Consider `O=C(/C=C\c1ccnc2ccccc12)c1ccc([N+](=O)[O-])cc1`, for which the growth was 47.1% (inactive) and 30.4% (inactive).

With `CCOc1ccccc1/C=N/N1CCCCCC1`, the growth was 99.1% (inactive). With `Nc1cc2c(cc1N)-c1ccccc1C2`, the growth is 7.76% (active) and 64.3% (inactive). Turning to `Cc1ccc(C(=O)Nc2ccc(Cl)cc2C(=O)NCc2ccccc2)cc1`, the growth is 51.9% (inactive). On to `COc1ccc2c(c1)C1(C(=O)N2)C(C#N)=C(c2ccccc2)Nc2c1c(-c1ccccc1)nn2-c1ccccc1` (stereo not given), for which the growth was 3.96% (active). Regarding `O=C1C=Cc2ccccc2/C1=C/c1nc(-c2ccccc2)oc1O`, the growth is 101% (inactive).

Consider `COC(=O)CNC(=O)[C@H](Cc1ccccc1)NCc1ccncc1`, for which the growth is 88.6% (inactive).

Turning to `COC(=O)c1ccc2c(c1)C(=O)c1c-2n(CCCN)c(=O)c2cc([N+](=O)[O-])ccc12`, the growth is -85.9% (active).

As for `COc1cccc(C2C(C#N)=C(N)Oc3cc4c(cc32)OCO4)c1` (stereo not given), the growth was -45% (active).

With `O=C(C(=O)N1CCOCC1)c1cn(CCCn2cc(C(=O)C(=O)N3CCOCC3)c3ccccc32)c2ccccc12`, the growth is 91.9% (inactive). `O=C1Nc2c(c(=O)n(-c3ccccc3)c3ccccc23)C(c2ccc(Cl)cc2)N1` (stereo not given): the growth was 108% (inactive). Consider `O=c1cc(-c2ccccc2)oc2cc(OCc3cn(Cc4ccc(F)cc4)nn3)cc(O)c12`, for which the growth was 104% [100 µM] (inactive).

For the molecule `C=C(C)[C@@H]1CC[C@]2(C(=O)OCCCC[P+](c3ccccc3)(c3ccccc3)c3ccccc3)CC[C@]3(C)[C@H](CC[C@@H]4[C@@]5(C)CC[C@H](OC(=O)C(Cl)Cl)C(C)(C)[C@@H]5CC[C@]43C)[C@@H]12`, the growth is -49.9% (active). In the case of `COc1ccc(/C=C/c2nc(Nc3ccc(Cl)cc3)c3ccccc3n2)cc1`, the growth is -11.3% (active). In the case of `CCOC(=O)N(O)c1ccc(/C=C/c2ccccc2)cc1`, the growth was 61.1% (inactive) and 43.9% (inactive). Consider `NC(=O)c1cc(Br)cc(Br)c1NS(=O)(=O)c1ccccc1`, for which the growth is 92.6% (inactive). With `C=C(C)[C@@H]1CC[C@]2(CO)CC[C@]3(C)[C@H](CC[C@@H]4[C@@]5(C)CC[C@H](NCO)C(C)(C)[C@@H]5CC[C@]43C)[C@@H]12`, the growth is -52% (active). With `COc1ccc(Nc2nc(N/N=C/c3ccc(O)cc3)nc(Nc3ccc([N+](=O)[O-])cc3)n2)cc1`, the growth was 116% (inactive).

In the case of `CCOC(=O)c1c(C)nc2c(c1N)CC(=O)N2Cc1cc(F)cc(Cl)c1`, the growth is 79.1% (inactive). In the case of `Cc1nssc1=S`, the growth was 106% (inactive). Consider `CCN(C)CCCOc1ccc(/C(=C(\C)Cc2cccc(OC)c2)c2ccc(OC(C)=O)cc2)cc1`, for which the growth was 100% (inactive). Regarding `COc1ccc2nc(Cl)cc(C)c2c1`, the growth is 89.3% (inactive) and 9.88% (active). As to `O=C(O)c1ccc(CNS(=O)(=O)c2ccc3ccccc3c2)cc1`, the growth was 68.1% (inactive). As for `COC(=O)/C(CCC=C(C)C)=C1\[C@@H](OC(C)=O)C[C@@]2(C)[C@H]1CC(=O)N[C@H]1[C@@]3(C)CCNC(=O)[C@@H](C)[C@@H]3CC[C@@]12C`, the growth was 102% (inactive). With `Nc1c(S(=O)(=O)O)cc(Br)c2c1C(=O)c1ccccc1C2=O`, the growth is 103% (inactive) and 91% (inactive). With `COc1c(CNC(=O)CCl)cc2[nH]c(C)cc2c1CNC(=O)CCl` the figure was 39.4% (inactive); with `CC(=O)Nc1ncc(S(=O)(=O)c2ccc([N+](=O)[O-])cc2)s1`, 113% (inactive); with `COc1cc2cc(Oc3ccc(NC(=O)c4cccc(C(F)(F)F)c4)cc3)c(C)nc2cc1OC`, 27.8% (inactive). For the molecule `CC1=C/C(O)CC(=O)Cc2nc(co2)C(=O)N2CCC=C2C(=O)OC(C(C)C)C(C)/C=C\C(=O)NC/C=C\1` (stereo not given), the growth was 56.4% (inactive). `Nc1ccc(S(=O)(=O)c2ccc(Cl)cc2)cc1`: the growth is 100% (inactive). Consider `COc1cc2nc(N3CCC[C@@H](NC(=O)C4COc5ccccc5O4)C3)nc(N)c2cc1OC` (stereo not given in full), for which the growth was 105% (inactive) and 102% (inactive). Regarding `CCN(CC)CCNC(=O)c1cn2ncnc(Oc3ccc(NC(=O)Nc4ccc(Cl)c(C(F)(F)F)c4)cc3)c2c1C`, the growth was -40.8% (active). For the molecule `CCOC(=O)c1sc2ncc(-c3ccc(C)cc3)n2c1C`, the growth is 75.4% (inactive).

On to `CC(=O)Nc1nc2ccc(NS(=O)(=O)c3cccc4c(N(C)C)cccc34)cc2[nH]1`, for which the growth was 27.8% (inactive).

In the case of `COc1cc2oc(-c3ccc(O)cc3)cc(=O)c2c(O)c1I`, the growth is 99% (inactive).
